FLuc counter: qHTS profiling assay for firefly luciferase inhibitor/activator using purifed enzyme and Km concentrations of substrates (counterscreen for miR-21 project); purified FLuc, Km substrates, luminescence inhibition; Potency, µM (doses to about 57.5 µM), usual class: inhibitors; actives 6.9% (n = 360,000); AID 588342, 2011; further: nearly all actives have a fitted effect of over 55% in size
Target sequence (P08659 whole entry, looked up): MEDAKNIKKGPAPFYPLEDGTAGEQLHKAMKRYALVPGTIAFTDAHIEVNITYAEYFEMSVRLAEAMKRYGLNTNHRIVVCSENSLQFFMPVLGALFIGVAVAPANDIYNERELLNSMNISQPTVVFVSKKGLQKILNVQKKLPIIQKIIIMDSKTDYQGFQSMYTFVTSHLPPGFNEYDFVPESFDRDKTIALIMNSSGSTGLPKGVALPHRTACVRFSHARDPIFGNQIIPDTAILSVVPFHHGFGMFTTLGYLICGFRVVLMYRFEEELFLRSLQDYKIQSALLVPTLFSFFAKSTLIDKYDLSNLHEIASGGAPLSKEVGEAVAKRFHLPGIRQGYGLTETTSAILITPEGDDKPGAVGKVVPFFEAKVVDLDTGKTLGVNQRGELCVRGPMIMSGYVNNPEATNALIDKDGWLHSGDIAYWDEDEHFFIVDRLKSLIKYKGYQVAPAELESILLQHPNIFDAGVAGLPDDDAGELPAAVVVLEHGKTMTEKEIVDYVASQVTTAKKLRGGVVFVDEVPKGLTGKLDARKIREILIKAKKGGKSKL
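Purified P. pyralis luciferase, 10 nM final, with Km-level 10 uM D-luciferin and 10 uM ATP in 50 mM Tris acetate pH 7.5, 10 mM Mg acetate, 0.01% Tween-20, 0.05% BSA; 6-point qHTS titration about 60 µM downward; luminescence read.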
NPC1 promoter act: qHTS Assay for NPC1 Promoter Activators; Huh7 NPC1 promoter luciferase reporter, 24 h; Potency, µM (series often up to 9.22 µM), hits mostly activators; actives 2.4% (n = 320,000); AID 485313, 2010; further: nearly all actives have a fitted effect of over 60% in size
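Cells: Huh7 expressing luciferase under the NPC1 promoter, 1500/well. Seeded 2 h, compound added, incubated 24 h at 37 °C. Luciferase reagent, 10 min ambient, then luminescence.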
Rab9 promoter act: qHTS Assay for Rab9 Promoter Activators | Potency, µM (top dose mostly 9.22 µM), actives largely listed as activators | Huh7 Rab9 promoter-luciferase reporter, luminescence, 24 h | actives 2.8% (n = 320,000); further: nearly all actives have a fitted effect of over 60% in size
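Measured in stably transfected Huh7 cells bearing a Rab9 promoter–luciferase construct: 24 h compound treatment at 37 °C, followed by luminescence detection.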
SMN2 splice enh: qHTS Assay for Enhancers of SMN2 Splice Variant Expression | HEK293 SMN2-luciferase splicing reporter, luminescence, 30-36 h | Potency, µM (highest dose often 46.1 µM), hits mostly activators | actives 2.8% (n = 210,000) | AID 1458, 2008; further: nearly all actives have a fitted effect of over 55% in size
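qHTS luciferase splicing reporter: luminescence rises when SMN2 exon 7 is included in transfected HEK293 cells. Compound exposure lasted 30-36 h at 37C, with 4.5 mM final sodium butyrate as control, followed by a ONE-Glo read.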
Luc counter: Counterscreen for Luciferase (Kinase-Glo TM) Inhibition; AID 1379, 2008; Potency, µM (highest dose often 38.3 µM), usual class: inhibitors; actives 0.28% (n = 200,000); Luciferin 4-monooxygenase (Photuris pensylvanica), Q27757; Kinase-Glo luciferase, ATP luminescence, 8 min; further: nearly all actives have a fitted effect of over 60% in size
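Substrate mix (final 50 mM imidazole pH 7.2, 50 mM KCl, 7 mM MgCl2, 10 uM ATP, 0.01% Tween 20, 0.05% BSA) plus pin-tool compound, then Kinase-Glo detection mix; 8 min ambient, luminescence read.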
Hits are given with their value; – = inactive; ? = inconclusive; · = no result given; [ ] = dose if it differs, or a comment. Sampled rows, rich in hits. Any-hit rate of the full collection: about 7.3%. The call rests on the fitted dose curve; in most records, active means well fitted curve in the direction sought with a large enough effect; inconclusive means small, poorly fitted or top-dose-only effect, or another doubt; inactive means no such curve, though single readings can be large; an effect the other way counts as inactive or inconclusive.

SMILES	FLuc counter	NPC1 promoter act	Rab9 promoter act	SMN2 splice enh	Luc counter
COc1ccc2cc3c(N)c(C(=O)NCc4ccco4)sc3nc2c1	6µM	?	2µM	13µM	–
CCn1c(SCC(=O)Nc2ccc3c(c2)OCCO3)nnc1-c1c[nH]c2ccccc12	13µM	–	–	·	·
CN(C)c1oc(/C=C/c2ccccc2)nc1C#N	17µM	?	?	13µM	–
Cc1cccc(NC(=O)c2onc3c2CCCC3)n1	0.76µM	0.5µM	0.4µM	·	4.5µM
COc1cc(C(C#N)N2N=C(c3ccccc3)CC2c2ccccc2)ccc1O (centres undefined)	?	–	–	–	–
CCc1ccc(NC(=O)c2nnn(Cc3cccc(C(F)(F)F)c3)c2N)cc1	–	·	·	?	·
CC#CCN1c2ccccc2[C@]23C[C@@H](C(=O)OC)N(S(=O)(=O)c4ccc(C)cc4)C2=NC(C(=O)OC)=C(C(=O)OC)[C@H]13	·	·	·	–[9.22 µM]	–[7.66 µM]
Cc1cccc2cc3c(N)c(C(=O)N4CCOCC4)sc3nc12	3.8µM	?	0.56µM	11µM	–
O=C1C(=Cc2cccs2)C(=O)c2ccccc21	4.8µM	–	–	–	?
COc1ccc(C2c3c(n(C)c4ccccc34)C(=O)N2CC(=O)Nc2ccc(C)c(Cl)c2)cc1 (centres undefined)	–	·	·	·	·
COc1ccc(C(=O)Nc2cccc(C(=O)NCc3ccco3)c2)cc1	12µM	–	–	·	–
COc1ccccc1CC(=O)Nc1nc(-c2ccc(F)c(F)c2)cs1	15µM	–	–	·	·
CCc1ccccc1NC(=O)CN1C(=O)CCn2nc(-c3cccn3C)cc21	–	·	·	·	·
CCOc1ccc(-c2nc3c(c(SCC(=O)N4CCCCC4)n2)Cc2cc(C)ccc2O3)cc1	–	·	·	–	·
COC(=O)c1ccc(NC(=O)Nc2ccc(OC)cc2)cc1	–	–	–	–	–
Cc1ccc(-c2cc(C(=O)N/N=C/c3c(C)nn(C)c3C)c3ccccc3n2)cc1C	0.6µM	–	?	?	–
O=C(NC(=S)Nc1ccc(Cl)cn1)c1cccs1	3.01µM	?	5.62µM	12.6µM	–
O=C(N/N=C/c1cccs1)c1cccc2cc[nH]c12	24µM	?	?	–	–
O=[N+]([O-])c1cccc(-c2nc(-c3ccccn3)no2)c1	4.8µM	0.71µM	0.4µM	·	·
COc1ccc(-c2nc3ccccc3n3c(-c4ccc(OC)cc4)c4c(=O)n(C)c(=O)n(C)c4c23)cc1	–	·	·	–	·
COc1ccc(-n2nc(C(=O)NCC(=O)N3CCCC(C)C3)c3ccccc3c2=O)cc1Cl (centres undefined)	5.4µM	–	–	·	·
Cn1c(=O)c2c(-c3ccc(Br)cc3)n(Cc3ccc(F)cc3)cc2n(C)c1=O	–	·	·	–	·
Cc1cc(Nc2nc3ccccc3[nH]c2=O)n(-c2ccccc2)n1	–	–	–	13µM	–
NC(=O)COc1ccc2cc(-c3ccc(F)cc3)c(=O)oc2c1	–	?	?	·	·
CCN(CC)CCCNc1ncnc2c1cnn2-c1ccc(C)c(C)c1	15µM	·	·	·	·
SMILES	FLuc counter	NPC1 promoter act	Rab9 promoter act	SMN2 splice enh	Luc counter
Cc1cccc(NC(=O)c2n[nH]c([N+](=O)[O-])c2Br)c1C	3.8µM	0.79µM	1µM	10µM	–
CCC1CCCCN1CCCNC(=O)c1ccc2c(c1)sc1nc(-c3ccc(F)cc3)cn12 (centres undefined)	–	·	·	·	·
COc1ccc(CNC(=O)C2=C(C)C(=O)OC23CCCCC3)cc1OC	–	·	·	·	·
Cc1c(C(=O)Nc2cccnc2Cl)oc2ccccc12	?	2.51µM	3.16µM	·	·
O=C(CCc1ccccc1)N1CCN(c2ccc(F)cc2)CC1	–	–	–	–	–
COCCCNC(=O)c1cc2c(=O)oc3ccc(C)cc3c2s1	–	·	·	–	·
CCN(CCCNC(=O)c1nn(-c2ccc(C)cc2)c(=O)c2c1c1ccccc1n2C)c1cccc(C)c1	–	·	·	–	·
CCc1ccccc1OCC(=O)Nc1cccc(S(=O)(=O)NC2=NCCC2)c1	19µM	–	–	·	·
O=C(c1cccc(-c2nnc(-c3ccccc3)o2)c1)N1CCCCCC1	17µM	?	?	?	–
CCn1c(=O)n(-c2ccc(F)c(Cl)c2)c(=O)c2c3c(sc21)CN(C(C)=O)CC3	–	·	·	–	·
NC(=O)c1ccc2nc(NC(=O)c3ccc(N)cc3)sc2c1	3µM	?	?	?	–
CCOc1ccccc1N(C)C(=O)Cn1nc(Cc2ccncc2)c2ccccc2c1=O	–	·	·	–	·
Cc1cccc(/C=N/NC(=O)c2cccc(Cl)c2)n1	?	–	–	·	·
O=C(CCn1c(=O)c2cccn2c2cccnc21)Nc1ccccc1Br	–	·	·	·	·
O=C(NCCc1csc(-c2cccnc2)n1)c1cccs1	?	–	–	–	–

Compound activity (PubChem BioAssay)
